# Results filed as inconclusive are left out. A call without a number means that no potency is given here. The source made the active and inactive calls. The call rests on the fitted dose curve; in most records, active means well fitted curve in the direction sought with a large enough effect; inconclusive means small, poorly fitted or top-dose-only effect, or another doubt; inactive means no such curve, though single readings can be large; an effect the other way counts as inactive or inconclusive.
# Tests used:
# [1] = qHTS of pediatric cancer cell lines to identify multiple opportunities for drug repurposing: Primary screen for DAOY cells (AID 1347090); details: DAOY medulloblastoma viability, CellTiter-Glo luminescence, 48 h; series mostly up to 46 µM; further: nearly all actives have a fitted effect of over 55% in size
# How it was run: (§1)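 Cell viability, CellTiter-Glo luminescence; 500-1,000 cells/well, 8- or 11-point titration, 48 h compound exposure at 37 degrees C, 5% CO2. Controls: DMSO neutral, bortezomib 2.3 µM final as positive.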
# [2] = qHTS of pediatric cancer cell lines to identify multiple opportunities for drug repurposing: Primary screen for SJ-GBM2 cells (AID 1347091); details: SJ-GBM2 viability, CellTiter-Glo luminescence, 48 h; series mostly up to 46 µM; further: potency means the concentration at half of the fitted maximal effect
# How it was run: as §1
# [3] = qHTS of pediatric cancer cell lines to identify multiple opportunities for drug repurposing: Primary screen for A673 cells (AID 1347092); details: A673 Ewing sarcoma viability, CellTiter-Glo ATP luminescence, 48 h; series mostly up to 46 µM; further: nearly all actives have a fitted effect of over 45% in size; further: potency means the concentration at half of the fitted maximal effect
# How it was run: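 Cell viability of A673 measured by CellTiter-Glo ATP luminescence after 48 hours compound exposure. Dilution series spanned 0.78 nM to 46 µM (MIPE, 11-point) or 0.59 nM to 46 µM (NPC, 8-point); bortezomib 2.3 uM positive control.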
# [4] = qHTS of pediatric cancer cell lines to identify multiple opportunities for drug repurposing: Primary screen for BT-37 cells (AID 1347094); details: BT-37 viability, CellTiter-Glo luminescence, 48 h; series mostly up to 57.3 µM; further: potency means the concentration at half of the fitted maximal effect
# How it was run: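 500-1,000 cells/well; 5 h pre-incubation 37 °C/5% CO2; compound pinned; 48 h; CellTiter-Glo, 15 min RT; luminescence. MIPE 11-pt from 0.78 nM, NPC 8-pt from 0.59 nM final. Bortezomib 2.3 µM final as positive control.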
# [5] = qHTS of pediatric cancer cell lines to identify multiple opportunities for drug repurposing: Primary screen for SK-N-MC cells (AID 1347093); details: SK-N-MC viability, CellTiter-Glo luminescence, 48 h; series mostly up to 46 µM; further: potency means the concentration at half of the fitted maximal effect
# How it was run: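 Metabolically active cells were quantified by ATP-dependent luminescence (CellTiter-Glo, 15 min at room temperature) following 48 h treatment. Cells had been plated at 500-1,000 per well and settled for 5 h beforehand.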
Compound,Potency [1],Potency [2],Potency [3],Potency [4],Potency [5]
O=P(O)(O)OCC(O)CO (stereo not given),inactive,inactive,inactive,inactive,
Cc1c(C)c2c(c(C)c1OC(=O)CCC(=O)OCCO)CC[C@@](C)(CCC[C@H](C)CCC[C@H](C)CCCC(C)C)O2,,inactive,,,
CCCCCCCCCCCCCCCC[N+](C)(C)Cc1ccccc1,,,13.3 µM (active),30.9 µM (active),
CC(C)=CCC/C(C)=C/CC/C(C)=C/C(=O)OCC(=O)[C@@]1(O)CC[C@H]2[C@@H]3CCC4=CC(=O)C=C[C@]4(C)[C@H]3[C@@H](O)C[C@@]21C,,13.3 µM (active),inactive,inactive,inactive
CCCCNc1ccc(C(=O)OCCN(CC)CC)cc1,inactive,inactive,,inactive,inactive
CC[N+](CC)(CC)CCOC(=O)C(C1CCCC1)C1CCCC1,inactive,inactive,,inactive,
CCCCOC(=O)CCCCCCCCC(=O)OCCCC,,inactive,inactive,inactive,inactive
O=C(Nc1ccc(S(=O)(=O)N2CCOCC2)cc1)c1cc(Cl)ccc1NS(=O)(=O)c1ccc(Cl)s1,inactive,,inactive,inactive,
O=c1[nH]sc2cc(Cl)ccc12,,,0.001 µM (active),,0.001 µM (active)
O=C1NC2CCCCN2C12CCN(CCCN1c3ccccc3CCc3ccc(Cl)cc31)CC2 (stereo not given),,23.7 µM (active),,30.9 µM (active),16.8 µM (active)
O=C(CCCl)NCCc1ccccc1,,inactive,,inactive,inactive
CCN1CCCC1CN (stereo not given),,inactive,inactive,inactive,inactive
CCCc1ccc(OCC(=O)N2CCN(C(=O)COc3ccc(CCC)cc3OC)CC2)c(OC)c1,inactive,,inactive,inactive,inactive
Nc1nc(=O)n([C@@H]2O[C@H](CO)[C@@H](O)[C@@H]2F)cc1I,,inactive,,,
O=C(O)[C@@H](O)[C@H](O)[C@H](O)[C@@H](O)C(=O)O,inactive,,,,inactive
CCN1CCN(c2cc(-c3ccc(F)cc3)c3c(n2)CCCCCC3)CC1,inactive,,inactive,,inactive
O=C1CC2(CCCC2)CC(=O)N1,inactive,,inactive,inactive,inactive
O=C1NCCN1CCN1CCC(c2cn(-c3ccc(F)cc3)c3ccc(Cl)cc23)CC1,,10.6 µM (active),,,6.68 µM (active)
NC(=O)NC1N=C([O][Al])NC1=O (stereo not given),inactive,inactive,inactive,inactive,inactive
CC(Oc1c(Cl)cccc1Cl)C1=NCCN1 (stereo not given),inactive,inactive,inactive,inactive,
Nc1cc(C(F)(F)F)ccc1S,,inactive,21.1 µM (active),inactive,
O=[N+]([O-])c1cncn1CCN1CCOCC1,inactive,inactive,,inactive,inactive
CCCCCCCCCCCCCCCCCCNC(=O)OC1CCN(C(=O)OC[C@H](COC(=O)N(Cc2cccc[n+]2CC)C(=O)c2ccccc2OC)OC)CC1,,,8.41 µM (active),21.9 µM (active),8.41 µM (active)
Cc1ccc2ccc(Cl)cc2n1,inactive,inactive,inactive,inactive,
CCCCN(CCN(CCCC)C(=O)N1CCOCC1)C(=O)N1CCOCC1,,inactive,,inactive,
O=C(OCC(O)CO)c1ccccc1Nc1ccnc2c(C(F)(F)F)cccc12 (stereo not given),,inactive,,inactive,

# Source: PubChem BioAssay (NCATS)
